The values that follow come from PubChem BioAssay.

Values without a mark were called inactive. How the calls were made is not given here.

The target in the test is Pantothenate synthetase (Mycobacterium tuberculosis (strain ATCC 25618 / H37Rv)) (UniProt P9WIL5). The experiment in a line: Recombinant Mtb pantothenate synthetase (PanC) inhibitors, coupled enzyme, confirmatory (AID 375).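 Further: 0% = full reaction with vehicle and 100% = no enzyme background.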 Particulars: coupled enzyme assay; at 10 µM, active compounds read high.
Sequence of Pantothenate synthetase (Mycobacterium tuberculosis (strain ATCC 25618 / H37Rv)) (P9WIL5 whole entry, looked up): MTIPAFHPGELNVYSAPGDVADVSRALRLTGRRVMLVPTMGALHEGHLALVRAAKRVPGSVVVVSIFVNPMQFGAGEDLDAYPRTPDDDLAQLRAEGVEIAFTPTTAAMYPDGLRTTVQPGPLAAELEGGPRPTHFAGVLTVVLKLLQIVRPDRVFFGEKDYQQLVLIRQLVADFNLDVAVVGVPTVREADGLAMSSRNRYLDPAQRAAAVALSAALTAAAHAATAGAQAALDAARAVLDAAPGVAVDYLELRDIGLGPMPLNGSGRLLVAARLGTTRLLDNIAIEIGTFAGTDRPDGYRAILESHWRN
For `COc1ccc(OC)c(-n2nnnc2SCC(=O)NCc2ccc3c(c2)OCO3)c1`, the inhibition is 0%.

Consider `CCOC(=O)c1cn(CC)c2cc(N3CCOCC3)c(F)cc2c1=O`, for which the inhibition is 0%.

For the compound `N#CCc1ccc(NC(=O)Nc2cccc(Cl)c2)cc1`, the inhibition was 0%.

As to `CCCC(=O)Nc1ccccc1NC(=O)CN(C)S(=O)(=O)c1ccc(C)cc1`, the inhibition is 2%.

As to `Cn1c(=O)c(C(=O)Nc2cccnc2)c(O)c2ccccc21`, the inhibition is 5%.

For the compound `Fc1ccc(-c2cnc[nH]2)cc1`, the inhibition is 0%.

Take `CCOC(=O)c1ccccc1NC(=O)Cn1cnc2c(cnn2-c2ccc(OC)cc2)c1=O`: the inhibition is 0%.

In the case of `CCCCNC(=O)NS(=O)(=O)c1ccc(C)cc1`, the inhibition is 0%.

Take `C#CCN(C)Cc1ccccc1`: the inhibition was 3%.

Take `CCCCNC(=O)c1c(C)cc(=O)oc1C`: the inhibition is 9%.

In the case of `Cc1ccc(-c2nc3ncccc3o2)cc1NC(=O)c1ccco1`, the inhibition was 0%.

As to `COc1ccc(-c2nnc(SCCC(=O)O)n2-c2ccccc2)cc1`, the inhibition was 0%.

Regarding `CC(=O)Nc1sc2c(c1C#N)CCCCC2`, the inhibition is 7%.

For the compound `CCCCn1c(CN2CCN(c3ccc(F)cc3)CC2)nc2c1c(=O)n(C)c(=O)n2C`, the inhibition was 2%.

As to `O=C(c1ccco1)N1CCN(CC2CC3C=CC2C3)CC1` (stereo not drawn), the inhibition is 7%.

For `CC1C(c2ccccc2)N(C)CCC12NC(=O)NC2=O` (stereo not drawn), the inhibition is 1%.

With `O=S(=O)(c1ccccc1)N(Cc1nc(-c2ccccc2)no1)C1CCCCC1`, the inhibition was 0%.

Turning to `CCCOC(=O)c1[nH]c2c(c1C)C(=O)CC(c1cc(OC)c(OC)c(OC)c1)C2` (stereo not drawn), the inhibition was 0%.

Take `S=c1[nH]nc(Cc2ccccc2)n1-c1ccccc1`: the inhibition was 1%.

Consider `C/C=C/COC(=O)c1[nH]c2c(c1C)C(=O)CC(c1ccco1)C2` (stereo not drawn), for which the inhibition is 6%.

For `CC(=O)N1CCc2cc(S(=O)(=O)NCCC(=O)Nc3cc(C)cc(C)c3)ccc21`, the inhibition is 2%.

Take `CCNC(=O)Cn1cnc2c1c(=O)n(C)c(=O)n2C`: the inhibition is 0%.

`CCCOc1cc(C)c(S(=O)(=O)N2CCN(C)CC2)cc1C`: the inhibition was 4%.

The inhibition is how much of the control response was suppressed.
